# Measurements published in PMC10668032, “Altered binding affinity of SIX1-Q177R correlates with enhanced WNT5A and WNT pathway effector expression in Wilms tumor”.
# In all, about 33,000 sequences were measured (“e-score”: median about -0.05, highest 2% from about 0.38 on). For the sample, the highest values were picked, then their nearest neighbours and some sequences at random.
# Target: T1, SIX1-Q177R homeodomain (human, UniProt Q15475 108-198, Q177R)
# T1 sequence: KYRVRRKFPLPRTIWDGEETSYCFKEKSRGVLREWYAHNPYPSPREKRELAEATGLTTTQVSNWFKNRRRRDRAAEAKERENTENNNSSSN
# Assay: universal protein binding microarray; Universal all-10-mer PBM (8x60K, AMADID 030236), 300 nM GST-tagged protein, Alexa Fluor 488 anti-GST; buffer, salt, pH and temperature not stated (as in Berger); high values mean tight binding
# Conditions: protein: ivt; tags: N-terminal GST; dsDNA, one strand shown
# In short: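 Binding was expressed as 8-mer E-scores calculated with the Universal PBM Analysis Suite. The GST-tagged homeodomains, made by in vitro transcription/translation, were applied in duplicate at 300 nM final concentration to universal 'all 10-mer' protein binding microarrays (8×60K format).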
row,Sequence,binding signal
1,AACACCGG,0.4831 ± 0.000693 E-score
2,TGTGAACA,0.327 ± 0.0228 E-score
3,AGTGTAGC,0.3944 ± 0.000672 E-score
4,CGTCACAC,0.288 ± 0.0273 E-score
5,ATACCGCA,0.179 ± 0.00528 E-score
6,GTGTTAGA,0.41 ± 0.0163 E-score
7,ACCCCCTC,0.324 ± 0.00733 E-score
8,TGTCGTAA,0.163 ± 0.00414 E-score
9,ACACGCTC,0.384 ± 0.0032 E-score
10,ACACCATA,0.459 ± 0.00633 E-score
11,GAATACCC,0.159 ± 0.00629 E-score
12,ATGACCCG,0.2 ± 0.00637 E-score
13,CAGAGCAC,0.19 ± 0.0352 E-score
14,CGAGACAC,0.389 ± 0.0103 E-score
15,ACCAGGCA,0.151 ± 0.0134 E-score
16,ACCCTGAG,0.245 ± 0.0251 E-score
17,GCACCGTA,0.201 ± 0.0112 E-score
18,AATTGGTG,0.221 ± 0.00776 E-score
19,GGGTGCTA,0.217 ± 0.00882 E-score
20,ATTCGACA,0.163 ± 0.00531 E-score
21,ACACGTCG,0.323 ± 0.0129 E-score
22,AACCCGTG,0.23 ± 0.00447 E-score
23,ACGCACCC,0.265 ± 0.0257 E-score
24,CTCCCGGC,0.152 ± 0.0261 E-score

row,Sequence,binding signal
1,GTGTGTTA,0.298 ± 0.00829 E-score
2,AACCCAGA,0.214 ± 0.0243 E-score
3,GGAGGGGA,0.158 ± 0.02 E-score
4,ATGCACCA,0.165 ± 0.000877 E-score
5,CGTGTGAA,0.302 ± 0.00315 E-score
6,AAACTAGA,0.163 ± 0.00455 E-score
7,ATCGGGCA,0.195 ± 0.0164 E-score
8,ACGGTGCT,0.179 ± 0.0133 E-score
9,GGTGCACC,0.353 ± 0.00627 E-score
10,ACCCTGGA,0.168 ± 0.028 E-score
11,CACCCACA,0.365 ± 0.00539 E-score
12,CAGGAACA,0.259 ± 0.00612 E-score
13,AGCACCAG,0.247 ± 0.0221 E-score
14,CCCGGTAC,0.22 ± 0.0152 E-score
15,AAGGGGTG,0.227 ± 0.00304 E-score
16,CTTACACA,0.231 ± 0.0061 E-score
17,GCACACAC,0.275 ± 0.0355 E-score
18,CCGACCGG,0.172 ± 0.0141 E-score
19,GCAGGGTA,0.162 ± 0.00253 E-score
20,CCAGAACA,0.261 ± 0.00433 E-score
21,ATTGATAC,0.196 ± 0.00402 E-score
22,GACACCAA,0.475 ± 0.00758 E-score
23,ACACTTCC,0.349 ± 0.026 E-score
24,GTACTGAC,0.172 ± 0.0189 E-score

row,Sequence,binding signal
1,ATAGTGTG,0.188 ± 0.00817 E-score
2,ACGTGTCA,0.4123 ± 0.00349 E-score
3,AGTGACAC,0.469 ± 0.00575 E-score
4,GTCCACAC,0.211 ± 0.0298 E-score
5,AACGACAC,0.4466 ± 0.00332 E-score
6,AGTGCACC,0.28 ± 0.00682 E-score
7,CCAACACA,0.163 ± 0.0809 E-score
8,CAACGCCA,0.175 ± 0.0166 E-score
9,CCGGATCC,0.249 ± 0.0202 E-score
10,GGTATCAC,0.3993 ± 0.00177 E-score
11,CGCTTACA,0.196 ± 0.0288 E-score
12,GGGTGACA,0.302 ± 0.0147 E-score
13,CGCCACAC,0.314 ± 0.0118 E-score
14,GCCAACAC,0.3693 ± 0.00257 E-score
15,CCCACCCG,0.194 ± 0.0228 E-score
16,CGTGTCTA,0.405 ± 0.0182 E-score
17,AGGGAGTG,0.163 ± 0.00586 E-score
18,GGGTCAAC,0.223 ± 0.0249 E-score
19,GGCGACAC,0.44 ± 0.0183 E-score
20,AGCAACAC,0.361 ± 0.00441 E-score
21,TGATAACA,0.153 ± 0.0108 E-score
22,CACCCGGC,0.36 ± 0.0229 E-score
23,CCCCCTGC,0.156 ± 0.0255 E-score
24,AAACACCT,0.419 ± 0.00791 E-score

row,Sequence,binding signal
1,CCAGTTTA,0.227 ± 0.00151 E-score
2,ACCCGTCT,0.178 ± 0.0209 E-score
3,CCAGGATC,0.193 ± 0.0154 E-score
4,CACGACTC,0.304 ± 0.00378 E-score
5,CCTCACAC,0.279 ± 0.0153 E-score
6,CACCCGTC,0.338 ± 0.01 E-score
7,TGTCTAAA,0.199 ± 0.0261 E-score
8,TCGTGACA,0.329 ± 0.0128 E-score
9,AGTGTGGG,0.192 ± 0.0212 E-score
10,CGTGTATA,0.367 ± 0.0156 E-score
11,GTCTACAC,0.42 ± 0.0105 E-score
12,ATTTACAC,0.451 ± 0.0245 E-score
13,CACCGGGG,0.256 ± 0.0427 E-score
14,ACGCGTCC,0.174 ± 0.00808 E-score
15,CACTATAC,0.261 ± 0.0244 E-score
16,ACGGAACA,0.212 ± 0.00638 E-score
17,ATTAACAC,0.416 ± 0.0363 E-score
18,TCAGAACA,0.228 ± 0.00667 E-score
19,CCCTGAGG,0.177 ± 0.00892 E-score
20,ACACACAA,0.244 ± 0.0667 E-score
21,TAGTGACA,0.211 ± 0.0357 E-score
22,ACCCCTGG,0.163 ± 0.00865 E-score
23,TCGTGTCA,0.4434 ± 0.00419 E-score
24,CGGGGTAC,0.224 ± 0.0106 E-score

row,Sequence,binding signal
1,GCGCGACA,0.155 ± 0.0207 E-score
2,CACCGCCA,0.291 ± 0.0119 E-score
3,CACGTCAC,0.16 ± 0.0113 E-score
4,CCGCCCGA,0.174 ± 0.00646 E-score
5,CGTACACC,0.483 ± 0.00107 E-score
6,CCTTGACA,0.253 ± 0.00743 E-score
7,AACGTGTA,0.353 ± 0.0523 E-score
8,CCTGATAC,0.202 ± 0.0295 E-score
9,AGCACCAA,0.196 ± 0.00899 E-score
10,CTATTACA,0.215 ± 0.023 E-score
11,CAACTACA,0.2474 ± 0.00148 E-score
12,CTGCGACA,0.195 ± 0.00854 E-score
13,TAGCGACA,0.172 ± 0.00519 E-score
14,TACACTCA,0.402 ± 0.0151 E-score
15,ACCCCTCA,0.289 ± 0.021 E-score
16,ATTGACTC,0.162 ± 0.0495 E-score
17,CACCAATA,0.276 ± 0.0342 E-score
18,GGGTTTCA,0.15 ± 0.00187 E-score
19,CGCGTGTC,0.414 ± 0.00637 E-score
20,ACACGGTG,0.438 ± 0.00996 E-score
21,TGATACCA,0.325 ± 0.0116 E-score
22,GGTCACAC,0.384 ± 0.0098 E-score
23,CTAGTATC,0.161 ± 0.0474 E-score
24,AAACAACA,0.166 ± 0.016 E-score

row,Sequence,binding signal
1,ATGTGGTG,0.271 ± 0.0248 E-score
2,GACGCCGC,0.151 ± 0.0247 E-score
3,TGACACAA,0.298 ± 0.0424 E-score
4,CACCAGGA,0.25 ± 0.00664 E-score
5,CGTGGTGC,0.187 ± 0.0118 E-score
6,GGAGTGTA,0.417 ± 0.0148 E-score
7,TGTGTAAA,0.235 ± 0.0184 E-score
8,TGGAAACA,0.223 ± 0.0152 E-score
9,CGGGGGTA,0.315 ± 0.029 E-score
10,AGATGGTG,0.2726 ± 0.000212 E-score
11,GGGGACAC,0.41 ± 0.0266 E-score
12,CACCCGGG,0.327 ± 0.0154 E-score
13,ACCCCCAG,0.23 ± 0.0356 E-score
14,AATAGACA,0.187 ± 0.00716 E-score
15,CCTTACAC,0.439 ± 0.0105 E-score
16,CGCACCAC,0.206 ± 0.0107 E-score
17,GCGTGTAA,0.441 ± 0.0209 E-score
18,CGACACAC,0.345 ± 0.0318 E-score
19,ACCGACAC,0.425 ± 0.0144 E-score
20,GCAAACAC,0.351 ± 0.00619 E-score
21,ACCCGCGA,0.239 ± 0.0203 E-score
22,ACGGTGTG,0.367 ± 0.0153 E-score
23,ATACCCAG,0.274 ± 0.0157 E-score
24,CACCACTG,0.342 ± 0.00325 E-score

row,Sequence,binding signal
1,ACACTGAA,0.349 ± 0.00868 E-score
2,CAGCGTTA,0.187 ± 0.0162 E-score
3,CCCCCCCC,0.188 ± 0.0377 E-score
4,GATGTGTA,0.19 ± 0.00781 E-score
5,AGCACCGA,0.197 ± 0.00674 E-score
6,ATACCATC,0.151 ± 0.00506 E-score
7,AGGGATCC,0.212 ± 0.0252 E-score
8,AACACATA,0.17 ± 0.0243 E-score
9,CGGGGTAG,0.221 ± 0.00415 E-score
10,TGTCAGAA,0.183 ± 0.0293 E-score
11,CACCAGCA,0.341 ± 0.0362 E-score
12,CCATACAC,0.3962 ± 0.00378 E-score
13,AAAAACAC,0.368 ± 0.0203 E-score
14,CACTAAGA,0.17 ± 0.0243 E-score
15,ACCCCAGC,0.235 ± 0.0628 E-score
16,ACACGCCT,0.416 ± 0.0145 E-score
17,ACACGCGT,0.402 ± 0.0109 E-score
18,GAGACCCC,0.225 ± 0.0263 E-score
19,ACGTGTCG,0.383 ± 0.00518 E-score
20,GGTGTAGA,0.4728 ± 0.00114 E-score
21,GAGTATCC,0.199 ± 0.0139 E-score
